Test results taken from the supplement of paper PMC6853941.
A number with no mark means an inactive call.

tested on: MCF10A; test: perturbation Mahalanobis distance of morphological profile vs DMSO controls (Mahalanobis distance (SD units)); higher = stronger morphological change, active = 7 or more; settings: screen batch: Batch1_Mahalanobis_Distance; 72 h
Experimental: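 MCF10A cells were seeded onto drugs dispensed acoustically into 384-well plates, using one dose per drug chosen from its human peak plasma concentration, and incubated for 72 h at 37 °C. Cells were stained for DNA, tubulin and mitochondria and imaged; 78 CellProfiler features were extracted, plate-normalised and compared with DMSO wells.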

| SMILES | perturbation Mahalanobis distance |
| --- | --- |
| CCCc1nc(C(C)(C)O)c(C(=O)O)n1Cc1ccc(-c2ccccc2-c2nn[nH]n2)cc1 [Olmesartan] (10 µM) | 2.22 |
| CCN1CC(CCN2CCOCC2)C(c2ccccc2)(c2ccccc2)C1=O (stereo not given) [Doxapram] (66 µM) | 2.26 |
| CC(C)(Sc1cc(C(C)(C)C)c(O)c(C(C)(C)C)c1)Sc1cc(C(C)(C)C)c(O)c(C(C)(C)C)c1 [Probucol] (12.58 µM) | 2.88 |
| CC(C)(C)C(=O)OCC(=O)[C@H]1CC[C@H]2[C@@H]3CCC4=CC(=O)CC[C@]4(C)[C@H]3CC[C@]12C [Desoxycorticosterone Pivalate] (0.72 µM) | 4.89 |
| CN(C)CCCN1c2ccccc2CCc2ccccc21 [Imipramine] (6.2 µM) | 6.2 |
| Cc1ccsc1C(=CCCN1CCC[C@@H](C(=O)O)C1)c1sccc1C [Tiagabine] (2.7 µM) | 2.46 |
| CC(C)(Oc1ccc(Cl)cc1)C(=O)O [Clofibric Acid] (368 µM) | 3.07 |
| CO[C@H]1/C=C/O[C@@]2(C)Oc3c(C)c(O)c4c(c3C2=O)C2=NC3(CCN(CC(C)C)CC3)NC2=C(NC(=O)/C(C)=C\C=C\[C@H](C)[C@H](O)[C@@H](C)[C@@H](O)[C@@H](C)[C@H](OC(C)=O)[C@@H]1C)C4=O [Rifabutin] (0.89 µM) | 6.13 |
| CC(C)C1CCC(C(=O)N[C@H](Cc2ccccc2)C(=O)O)CC1 (stereo not given in full) [Nateglinide] (66.1 µM) | 2.59 |
| C[C@H]1O[C@H](O[C@H]2[C@H](O)[C@@H](O)[C@@H](O[C@H]3[C@H](O)[C@@H](O)C(O)O[C@@H]3CO)O[C@@H]2CO)[C@H](O)[C@@H](O)[C@@H]1N[C@H]1C=C(CO)[C@@H](O)[C@H](O)[C@H]1O (stereo not given in full) [Acarbose] (2.2 µM) | 2.5 |
| Clc1ccc(C(c2ccccc2Cl)C(Cl)Cl)cc1 (stereo not given) [Mitotane] (62.5 µM) | 3.41 |
| Nc1nc(NC2CC2)c2ncn(C3C=C[C@H](CO)C3)c2n1 (stereo not given in full) [Abacavir] (74.4 µM) | 3.81 |
| NC(=O)c1ncn([C@@H]2O[C@H](CO)[C@@H](O)[C@H]2O)n1 [Ribavirin] (75.3 µM) | 5.79 |
| COC(=O)C1=C(C)NC(C)=C(C(=O)OCC(C)C)C1c1ccccc1[N+](=O)[O-] (stereo not given) [Nisoldipine] (13 µM) | 2.36 |
| O=C(O)P(=O)(O)O [Foscarnet] (887 µM) | 3.95 |
| O=[N+]([O-])c1cnc(CO)n1CCO [Hydroxymetronidazole] (58.4 µM) | 2.36 |
| Nc1ccn([C@@H]2O[C@H](CO)[C@@H](O)[C@@H]2O)c(=O)n1 [Cytarabine] (10.3 µM) | 12.2 (active) |
| CC/C(=C(\c1ccccc1)c1ccc(OCCN(C)C)cc1)c1ccccc1 [Tamoxifen] (6.7 µM) | 2.61 |
| NNC(=O)c1ccncc1 [Isoniazid] (73.5 µM) | 6.37 |
| Cc1cc2cc3c(C)cc(=O)oc3c(C)c2o1 [Trioxsalen] (0.07 µM) | 2.32 |

same assay, conditions: screen batch: Batch2_Mahalanobis_Distance; 72 h

| SMILES | perturbation Mahalanobis distance |
| --- | --- |
| CCCc1nc(C(C)(C)O)c(C(=O)O)n1Cc1ccc(-c2ccccc2-c2nn[nH]n2)cc1 [Olmesartan] (10 µM) | 2.24 |
| CCN1CC(CCN2CCOCC2)C(c2ccccc2)(c2ccccc2)C1=O (stereo not given) [Doxapram] (66 µM) | 2.47 |
| CC(C)(Sc1cc(C(C)(C)C)c(O)c(C(C)(C)C)c1)Sc1cc(C(C)(C)C)c(O)c(C(C)(C)C)c1 [Probucol] (12.58 µM) | 3.01 |
| CC(C)(C)C(=O)OCC(=O)[C@H]1CC[C@H]2[C@@H]3CCC4=CC(=O)CC[C@]4(C)[C@H]3CC[C@]12C [Desoxycorticosterone Pivalate] (0.72 µM) | 3.54 |
| CN(C)CCCN1c2ccccc2CCc2ccccc21 [Imipramine] (6.2 µM) | 4.52 |
| Cc1ccsc1C(=CCCN1CCC[C@@H](C(=O)O)C1)c1sccc1C [Tiagabine] (2.7 µM) | 3.14 |
| CC(C)(Oc1ccc(Cl)cc1)C(=O)O [Clofibric Acid] (368 µM) | 2.64 |
| CO[C@H]1/C=C/O[C@@]2(C)Oc3c(C)c(O)c4c(c3C2=O)C2=NC3(CCN(CC(C)C)CC3)NC2=C(NC(=O)/C(C)=C\C=C\[C@H](C)[C@H](O)[C@@H](C)[C@@H](O)[C@@H](C)[C@H](OC(C)=O)[C@@H]1C)C4=O [Rifabutin] (0.89 µM) | 3.99 |
| CC(C)C1CCC(C(=O)N[C@H](Cc2ccccc2)C(=O)O)CC1 (stereo not given in full) [Nateglinide] (66.1 µM) | 3.16 |
| C[C@H]1O[C@H](O[C@H]2[C@H](O)[C@@H](O)[C@@H](O[C@H]3[C@H](O)[C@@H](O)C(O)O[C@@H]3CO)O[C@@H]2CO)[C@H](O)[C@@H](O)[C@@H]1N[C@H]1C=C(CO)[C@@H](O)[C@H](O)[C@H]1O (stereo not given in full) [Acarbose] (2.2 µM) | 3.14 |
| Clc1ccc(C(c2ccccc2Cl)C(Cl)Cl)cc1 (stereo not given) [Mitotane] (62.5 µM) | 4.02 |
| Nc1nc(NC2CC2)c2ncn(C3C=C[C@H](CO)C3)c2n1 (stereo not given in full) [Abacavir] (74.4 µM) | 2.47 |
| NC(=O)c1ncn([C@@H]2O[C@H](CO)[C@@H](O)[C@H]2O)n1 [Ribavirin] (75.3 µM) | 11.4 (active) |
| COC(=O)C1=C(C)NC(C)=C(C(=O)OCC(C)C)C1c1ccccc1[N+](=O)[O-] (stereo not given) [Nisoldipine] (13 µM) | 2.36 |
| O=C(O)P(=O)(O)O [Foscarnet] (887 µM) | 2.62 |
| O=[N+]([O-])c1cnc(CO)n1CCO [Hydroxymetronidazole] (58.4 µM) | 3.44 |
| Nc1ccn([C@@H]2O[C@H](CO)[C@@H](O)[C@@H]2O)c(=O)n1 [Cytarabine] (10.3 µM) | 17.9 (active) |
| CC/C(=C(\c1ccccc1)c1ccc(OCCN(C)C)cc1)c1ccccc1 [Tamoxifen] (6.7 µM) | 2.63 |
| NNC(=O)c1ccncc1 [Isoniazid] (73.5 µM) | 2.59 |
| Cc1cc2cc3c(C)cc(=O)oc3c(C)c2o1 [Trioxsalen] (0.07 µM) | 2.45 |
